Shown are actives, neighbours in structure and some others; about 10% of the full set was active somewhere.
3T3 cytotox: kills NIH 3T3 cells; Potency, µM (highest dose often 96.7 µM), inactives show at the top dose activity change, negative = cytotoxicity, actives largely listed as inhibitors; hit rate 4.3% among 94,000; AID 1345082; NIH 3T3 viability, CellTiter-Glo ATP luminescence, 48-72 h; further: nearly all actives have a fitted effect of over 55% in size
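NIH 3T3 cells at 400 cells/well received 23 nL of compound by pintool and were incubated 48 or 72 h at 37 °C. Viability was read as ATP-coupled CellTiter-Glo luminescence.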
Luciferase inh: Photinus pyralis luciferase inhibition; AID 1347043; hit rate 2.5% among 76,000; Potency, µM (series often up to 115 µM), usual class: inhibitors; purified P. pyralis luciferase, luminescence, biochemical; further: nearly all actives have a fitted effect of over 65% in size
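Biochemical qHTS: compound (6-point titration) added to 10uM D-luciferin plus 10uM ATP in Tris acetate pH 7.5 buffer with Mg, Tween-20 and BSA, then purified enzyme at 10nM; light output imaged.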
hNpr1 antagonist: antagonists of human natriuretic peptide receptor Npr1. P16066. HEK293 hNpr1 GloSensor cGMP, ANP-stimulated luminescence. Potency, µM (highest dose often 46.3 µM), without a hit: at the highest dose activity change, negative = inhibition, usual class: inhibitors. hit rate 1.6% among 76,000. AID 1347048; calls by dose curve; further: nearly all actives have a fitted effect of over 60% in size
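HEK293 cells stably expressing human Npr1 and cGMP GloSensor pGS-40F, loaded 2 h with 2% GloSensor reagent, given compound 30 min at room temperature. Luminescence read before and 20 min after 0.1 nM hNppA.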
HEK293 tox: kills HEK 293 cells; hit rate 6.6% among 94,000; HEK 293 viability, ATP luminescence (CellTiter-Glo), 48-72 h; AID 1345083; Potency, µM (series often up to 115 µM), without a hit: at the top dose activity change, negative = cytotoxicity, actives largely listed as inhibitors; further: nearly all actives have a fitted effect of over 60% in size
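qHTS cytotoxicity; HEK 293, 250 cells/well; compound pinned; 48 or 72 hr, 37 degree Celsius, 5% CO2, 95% humidity; CellTiter-Glo, 10 min RT; luminescence (ATP).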
GPT2 inh: blocks human glutamate pyruvate transaminase 2 | Potency, µM (series often up to 57.7 µM), for the others: top-dose activity change, negative = inhibition, most hits filed as inhibitors | hit rate 0.25% among 100,000 | Recombinant GPT2, coupled pyruvate oxidase/HRP Amplex Red fluorescence; further: nearly all actives have a fitted effect of over 60% in size
Target sequence (Q8TD30 whole entry, looked up): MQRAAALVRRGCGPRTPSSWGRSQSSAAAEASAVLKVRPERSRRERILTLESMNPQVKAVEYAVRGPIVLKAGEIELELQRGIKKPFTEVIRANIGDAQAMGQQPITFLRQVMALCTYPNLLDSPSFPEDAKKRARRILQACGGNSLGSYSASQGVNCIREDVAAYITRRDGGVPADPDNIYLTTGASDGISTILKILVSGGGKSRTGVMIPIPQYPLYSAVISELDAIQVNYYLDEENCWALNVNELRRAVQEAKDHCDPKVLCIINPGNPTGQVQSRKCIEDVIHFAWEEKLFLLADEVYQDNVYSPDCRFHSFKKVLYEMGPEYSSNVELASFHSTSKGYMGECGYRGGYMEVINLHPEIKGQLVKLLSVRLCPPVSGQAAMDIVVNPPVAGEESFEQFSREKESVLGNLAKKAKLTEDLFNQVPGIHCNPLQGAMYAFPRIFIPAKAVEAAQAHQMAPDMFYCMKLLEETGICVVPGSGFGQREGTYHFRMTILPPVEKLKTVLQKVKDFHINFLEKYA
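Recombinant GPT2 (10ng/uL) with 250uM a-KG and 2mM L-alanine, 30 min at room temperature, in HEPES pH 7.5 buffer. Pyruvate detected by pyruvate oxidase/HRP/Amplex Red fluorescence after 30 min in the dark; AOA (50uM) as positive control.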
Numbers without * were called inactive; i = inactive; ? = inconclusive; . = no result given; [ ] = dose if it differs, or a comment. Unless noted, the call rests on the fitted dose curve; in most records, active means well fitted curve in the direction sought with a large enough effect; inconclusive means small, poorly fitted or top-dose-only effect, or another doubt; inactive means no such curve, though single readings can be large; an effect the other way counts as inactive or inconclusive. On the % scale 0 is the no-effect control and ±100 the full control effect; potency means the concentration at half of the fitted maximal effect.

SMILES	3T3 cytotox	Luciferase inh	hNpr1 antagonist	HEK293 tox	GPT2 inh
CCC1(N2CCN(C(=O)CCc3c[nH]c4ccccc34)CC2)CCN(C(=O)NC)C1 (stereo not drawn)	-18.3%	?	-14.1%	-20.6%	-11.1%
COC(=O)c1cccc(COCC2=CC(C)(C)COc3ccc(OC)cc32)c1	?	.	.	28.2µM*	.
CCOc1ccccc1C(=O)N1CCC2(CC1)NC(=O)N(c1cccc(Cl)c1)N2	?	i	-6.1%	31.6µM*	?
CN1CCC2(C1)CN(Cc1ccccc1)c1ccc(C(=O)NCCOc3ccccc3)cc12 (stereo not drawn)	?	i	0.5%	31.6µM*	0.4%
O=C(NC1CCN(C(=O)c2ccc(-c3cccs3)cc2)CC1)c1ccncc1	?	.	.	?	i
CCOC(=O)c1cc2cc(NC(=O)C3=CC(C)(C)Oc4ccc(OC)cc43)ccc2o1	?	.	.	44.7µM*	.
CCn1cc(C(CC(=O)N2CCC(C)CC2)c2cccc(Cl)c2)c2ccccc21 (stereo not drawn)	?	i	-15.9%	39.8µM*	i
COc1ccc(Nc2ccnc(N3CCC(C(=O)NC4CC4)CC3)n2)cc1	?	.	.	?	i
CN(C)c1ccc(CN2CCNc3cc(Nc4ccccc4)ncc3C2)cc1	56.2µM*	i	-18.5%[70.6 µM]	?	i
O=C(N[C@H]1CCN2C(=O)c3cc(-c4ccc5c(c4)OCO5)ccc3NC(=O)[C@H]12)c1cccc(F)c1	79.4µM*	i	-10.8%	?	i
Cc1cnc(CCNC(=O)C2(c3ccccc3)CC2)n1C1CCCCCC1	?	i	-3.7%	39.8µM*	i
O=C(c1ccc2ccccc2n1)N1CCC(n2cc(-c3nc(-c4ccccc4)no3)nn2)C1 (stereo not drawn)	?	28.2µM*	?	?	-5.8%
CCOc1ccccc1CN1CCC2(CCN(C(=O)Cc3ccc(F)cc3)CC2)Oc2ccccc21	?	i	6.4%	35.5µM*	i
Cc1ccccc1-c1cc(-c2c(C)noc2C)c2cncn2c1	?	i	-15.1%[70.6 µM]	44.7µM*	-18.3%[88.5 µM]
Cc1ccc(CN2CCc3nc(C(C)C)nc(-c4ccc(O)cc4)c3C2)cc1	?	i	1.2%	?	?
O=C(c1cccc2c1CCN2C(=O)Nc1ccccc1)N1CCN(c2ccccc2)CC1	-17.1%	28.2µM*	-23.6%	?	i
COCCNC(=O)CC[C@]12CC[C@](C)(O)C[C@H]1C(C)(C)C[C@@H]2NC1CCN(C(C)=O)CC1	-8.5%	i	1.0%	4.5%	-39.9%
Cc1c(Cl)cccc1NC(=O)c1cnc(-c2ccccc2)nc1-c1ccncc1	35.5µM*	i	?	?	i
O=C1Nc2ccc(-c3ccccc3)cc2C(=O)N2CC[C@H](NS(=O)(=O)c3cccs3)[C@@H]12	20µM*	i	-14.4%	?	-27.1%
O=C1CC2(CCN(Cc3ccccc3)CC2)Oc2cc(Cl)ccc21	?	?	-9.0%	?	i
COc1ccc(-c2nnc(C[C@@H]3C[C@@H](C(C)C)[C@H](CN(C)CCC#N)C=C3C)o2)cc1	89.1µM*	i	?	63.1µM*	?
CNC(=O)[C@@H]1C[C@H](Oc2ccccc2)CN1C(=O)Nc1ccccc1	-6.2%	i	5.7%	2.5%	i
CN1CCCN(C[C@@H]2CN(C(=O)c3cccn3C3CC3)C[C@@H]2CO)CC1	-1.3%	i	-0.1%	-9.3%	i
COc1cccc(C(=O)Nc2cnc(-c3ccccc3)nc2)c1	-22.0%	i	-28.9%	?	-7.4%
CCC(O)c1cc2n(n1)CCN(C(=O)c1cn(-c3ccccc3)nn1)C2 (stereo not drawn)	-25.0%	i	5.3%	-5.5%	-3.5%
SMILES	3T3 cytotox	Luciferase inh	hNpr1 antagonist	HEK293 tox	GPT2 inh
O=C(C1CCCN(Cc2cccc(-c3ccc(F)cc3F)c2)C1)N1CCCC1 (stereo not drawn)	?	.	.	28.2µM*	?
COc1ccccc1-c1cccc(C(=O)O)c1	i	.	.	-14.0%[172 µM]	-9.7%[88.5 µM]
COc1ccc(-c2noc([C@@H]3CCCN3C(=O)c3cc(Cl)ccc3OC)n2)cc1	?	i	-3.0%	25.1µM*	3.0%
CCN1CCN(C(=O)c2cc(-c3cccc(C(F)(F)F)c3)nc3c2cnn3C)CC1	31.6µM*	.	.	?	0.6%
Cc1cccc(-n2nc(C)c(CCC(=O)N3CCSCC3)c2Oc2ccccc2)c1	?	i	-25.3%	44.7µM*	i
COc1ccc(-c2nn(-c3ccc(F)cc3)c(OC(C)=O)c2-c2ccc(NC(C)=O)cc2)cc1OC	?	i	-15.9%	?	?
O=C(NCC1CCCO1)c1csc(N2CCN(c3ccc(Cl)cc3)CC2)n1 (stereo not drawn)	?	i	?	35.5µM*	2.7%
Cc1ccc(C2NC(=O)N(CC(=O)NC(C)CCc3ccccc3)C3=C2C(=O)OC3)cc1 (stereo not drawn)	-29.5%	i	-14.1%	?	i
O=C(NCCCN1CCOCC1)c1cccc2c1CCN2C(=O)Nc1ccc(F)cc1	-9.7%	25.1µM*	-12.9%	-29.3%	3.7%
c1ccc(COc2ccc(CN3CCN(C4CCNC4)CC3)cc2)cc1 (stereo not drawn)	44.7µM*	?	-26.8%	?	?
C1=C(CCNc2ncncc2-c2nc(-c3ccccc3)no2)CCCC1	-16.4%	i	-3.5%	-11.1%	i
Cc1cc(C)c(S(=O)(=O)c2nnn3c2nc(NC2CCCC2)c2ccccc23)c(C)c1	-21.6%	.	.	-9.9%	i
COCc1nc2nc(-c3ccccc3)c(-c3ccc([S+](C)(=O)[O-])cc3)cc2n1C	89.1µM*	i	.	i	-1.9%[88.5 µM]
Cc1cn2nc(C(=O)Nc3ccccc3F)cc2c(N(C)Cc2ccccc2)n1	-27.4%	i	14.7%	-26.6%	4.0%
O=C(NCC1CC1)c1cn2cc(-c3ccccc3)sc2n1	?	.	.	100µM*	-15.3%[88.5 µM]
CNC(=O)c1cc(C2CC2)nc2c1c(C1CCN([S+](=O)([O-])c3ccc(C)cc3)CC1)nn2C	?	.	.	50.1µM*	.
Cc1ccc(-n2cc(CN(C)C(C)C(=O)N(C)C)c(-c3cccc(C)c3)n2)cc1 (stereo not drawn)	?	i	6.8%	?	4.9%
CN1Cc2ccc(NCc3ccccc3)nc2C(C)(C(=O)NCc2cccs2)C1 (stereo not drawn)	79.4µM*	i	-19.4%[70.6 µM]	?	-0.8%[88.5 µM]
CC(C)(C)C(=O)N1CC[C@@H](CC(=O)O)[C@@H](CC2=NCCc3cc(F)ccc32)C1	-20.8%[174 µM]	i	3.6%[70.6 µM]	-28.7%[172 µM]	?
